# Shown are actives, neighbours in structure and some others; about 19% of the full set was active somewhere.
# DT40 TDP1 CPT = DT40-hTDP1 cell growth loss with CPT. actives 12% (n = 420,000). AID 686979. Potency, µM (highest dose often 46.2 µM), most hits filed as inhibitors. chicken DT40 Tdp1-/-;hTDP1 cells + 20 nM CPT, ATP luminescence, 48 h; further: nearly all actives have a fitted effect of over 55% in size
#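 Chicken DT40 Tdp1-/- cells stably complemented with human TDP1 were seeded at 400 cells/well in medium containing 20 nM camptothecin, exposed to pin-transferred compounds, and grown at 37 °C for at least 48 hr. Viability was read as ATP luminescence.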
# TDP1 cell noCPT = qHTS for Inhibitors of human tyrosyl-DNA phosphodiesterase 1 (TDP1): qHTS in cells in absence of CPT | DT40 Tdp1-/- hTDP1 cells, no CPT, ATP luminescence, 48 h | Potency, µM (doses to about 46.2 µM), hits mostly inhibitors | actives 15% (n = 420,000) | AID 686978, 2013; further: nearly all actives have a fitted effect of over 55% in size
#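 Luminescent ATP content (CellTiter-Glo) served as the growth readout. Knockout chicken DT40 cells expressing human TDP1 were exposed to compounds without camptothecin for a minimum 48 hr at 37 °C.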
# KB-3-1 cytotox = kills parental KB-3-1 adenocarcinoma cells; actives 1.4% (n = 400,000); Potency, µM (highest dose often 46.1 µM), hits mostly cytotoxic; KB-3-1 viability, CellTiter-Glo ATP luminescence, 72 h; AID 1347075; further: nearly all actives have a fitted effect of over 60% in size
#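 Using CellTiter-Glo luminescence, growth of non-resistant KB-3-1 adenocarcinoma cells is assessed 72 h after pin-tool compound addition at 37 °C. Normalized responses across the concentration series yield fitted curves.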
# HT1080 IDH1KD tx = HT-1080 IDH1 knockdown cell toxicity (counter line); Potency, µM (titrated, usually from 46.1 µM), most hits filed as cytotoxic; actives 2% (n = 360,000); HT-1080 IDH1 knockdown viability, ATP luminescence, 48 h; AID 686971
#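 Cytotoxicity counter-line: IDH1KD HT-1080, 48 h, CellTiter-Glo. Curves classed by r2, magnitude and activity.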
# KB-V1 MDR tox = KB-V1 MDR subline cytotoxicity; KB-V1 MDR cells viability, CellTiter-Glo, 72 h; Potency, µM (titrated, usually from 46.1 µM), hits mostly cytotoxic; actives 3.4% (n = 400,000); AID 1347076; further: nearly all actives have a fitted effect of over 60% in size
#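 Compound-treated KB-V1 multidrug-resistant cells, 72 h, 37 degrees C; viability by CellTiter-Glo. Fitted qHTS curves give the values.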
# HT1080NT lethal = kills 2HG-producing HT-1080-NT fibrosarcoma cells. HT-1080-NT fibrosarcoma viability, CellTiter-Glo ATP luminescence, 48 h. Potency, µM (titrated, usually from 46.1 µM), actives largely listed as cytotoxic. actives 1.6% (n = 360,000). AID 686970;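 further: NT is the 2HG producing partner of a matched IDH1 knockdown line; nearly all actives have a fitted effect of over 55% in size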
#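 A 48-hour cytotoxicity screen used HT-1080-NT cells plated 2 hours before compound delivery. ATP-based CellTiter-Glo luminescence measured viability, normalized to DMSO and no-cell controls.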
# A number is an active result; n = inactive; u = inconclusive; x = not tested or not shown; [ ] = remark or other dose. The call rests on the fitted dose curve; in most records, active means well fitted curve in the direction sought with a large enough effect; inconclusive means small, poorly fitted or top-dose-only effect, or another doubt; inactive means no such curve, though single readings can be large; an effect the other way counts as inactive or inconclusive.
SMILES,DT40 TDP1 CPT,TDP1 cell noCPT,KB-3-1 cytotox,HT1080 IDH1KD tx,KB-V1 MDR tox,HT1080NT lethal
COc1ccccc1NC(=O)C(Cc1ccccc1)NS(=O)(=O)c1cccc2nsnc12 (centres undefined),u,u,n,x,n,x
FC(F)(F)C(F)(F)C(F)(F)C(F)(F)C(F)(F)C(F)(F)F,n,n,x,x,x,x
Cc1c(Cl)cccc1NC(=O)CSc1nc(=O)n(Cc2ccco2)c2c1CCC2,21µM,u,n,x,u,x
Cc1ccc(C(=O)N2CCC(N3CCN(Cc4ccc(F)cc4)C(=O)C3=O)CC2)cc1,n,n,n,x,n,x
CC1CCCN(C(=O)c2ccc(CSc3nc4ccncc4n3Cc3ccccc3)cc2)C1 (centres undefined),16.4µM,23.1µM,n,x,n,x
CC(C)(C)OC(=O)N1CCC(c2c(C(=O)N3CCN(c4ccccn4)CC3)cnn2-c2ccccc2Cl)CC1,u,18µM,n,x,n,x
Cc1ccccc1-c1cnc(-c2ccncc2)nc1C1CCCN(Cc2ccccc2O)C1 (centres undefined),n[9.04 µM],u,x,x,x,x
CN1C(=O)[C@H]2[C@@H](/C=C/c3ccccc3)N3C(=O)CN(CC4CC4)C(=O)[C@@]3(C)[C@H]2C1=O,n,n,n,n,n,n
Cc1nc2sccn2c1CN1Cc2ccccc2OC(c2ccccc2F)C1 (centres undefined),n[9.04 µM],18µM,x,x,x,x
CCN(CC)CCNC(=O)c1ccc(NS(C)(=O)=O)cc1,n,n,x,x,x,x
CC(=O)Nc1ccc(Nc2nc3ccc(C)cc3n3nnnc23)cc1,6.5µM,6.5µM,x,x,x,x
COc1ccc(/C=N/Nc2cc(N3CCOCC3)ncn2)c(OC)c1,n,n,n,n,u,n
Cc1ccsc1C(=O)Nc1nnc(-c2ccco2)o1,u,n,u,u,u,n
COc1ccc(NC(=O)N2CCC3(CC2)CCN(C(=O)c2cc(C(F)(F)F)cc(C(F)(F)F)c2)CC3)cc1,n,n,x,x,x,x
COc1ccc(CCNC(=O)CCCn2c(=O)c3ccccc3n(CC(=O)Nc3cccc(C)c3)c2=O)cc1OC,u,18µM,n,x,n,x
Cn1c(=O)c2[nH]c(COc3ccc(C(C)(C)C)cc3)nc2n(C)c1=O,8.2µM,4.6µM,u,n,n,n
CCc1ccc(CNC(=O)CCCN2C(=O)CCn3nc(-c4cccn4C)cc32)cc1,u,n,n,x,n,x
O=C(O)CC/C(=N\Nc1ccc([N+](=O)[O-])cc1)c1ccccc1,n,n,n,n,n,n
CCNC(=O)C1(C)CCN(C(=O)c2ccc(OC(F)F)cc2)C1 (centres undefined),n,n,n,n,n,n
Cc1ccc(C)c(CNC(=O)c2cnc3sc(N4CCCC4)nn3c2=O)c1,16µM,18µM,n,x,n,x
COc1cccc2c1cc1c(=O)n(CC(=O)O)nc(C)n12,n,n,n,x,u,x
Cc1c(Cl)cnc(NC(=O)COC(=O)[C@H](C)NC(=O)c2ccccc2)c1Cl,n,n,n,n,n,n
Cc1ccc(S(=O)(=O)Nc2ccnc3ccccc23)cc1,u,21µM,n,n,n,n
CCC(C)NC(=O)c1ccccc1NC(=O)C1COc2ccccc2O1 (centres undefined),n,u,n,n,u,n
Cn1nc(C(=O)Nc2ccc(S(=O)(=O)NCc3ccco3)cc2)c2ccccc2c1=O,u,u,n,n,n,n
COc1ccc(NC(=O)c2cc(-c3cc(F)ccc3OC)n[nH]2)cn1,u,u,n,n,n,n
COc1ccc(NC(=O)CN(C)C(=O)COc2ccccc2Cc2ccccc2)cc1,26µM,18µM,n,n,n,n[9.24 µM]

# Source: PubChem BioAssay
